The panel holds about 83,000 compounds, 20% with a hit somewhere; the sample as a whole holds those more often.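 Values shown are percent growth following 48 h exposure of cells in 96-well plates to a single concentration of compound; below 10 was considered active.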 Calls of active or inactive are those of the source.

Test systems include NCI-H23 lung; NCI-H226 lung; NCI-H322M lung; HOP-62 NSCLC; NCI-H460 lung; HOP-92 NSCLC; NCI-H522 lung; A549/ATCC NSCLC; 786-0 renal; COLO 205 colon.
What all share (test): NCI-60 one-dose screen, 48 h (100 = growth as untreated, 0 = no growth, -100 = all killed)
Holding throughout (details): 10 µM unless noted

Consider `CCOC(=O)n1ccn(C)c1=S`, for which the growth in the assay with NCI-H23 lung was 107% (inactive); in the assay on NCI-H226 lung, 109% (inactive); in the assay on NCI-H322M lung, 89.1% (inactive); with HOP-62 NSCLC, 60.5% (inactive); in the assay with NCI-H460 lung, 113% (inactive); in the assay with HOP-92 NSCLC, 104% (inactive). The growth with NCI-H522 lung was 84.6% (inactive); in the assay with A549/ATCC NSCLC it was 101% (inactive); in the assay on 786-0 renal, 90.6% (inactive); in the assay with COLO 205 colon it was 31.9% (inactive).
`N#CC1=C(N)Oc2c(sc3c(Br)cccc23)C1c1ccc(Cl)cc1` (stereo not given): the growth in the assay with NCI-H23 lung was 17.2% (inactive); in the assay with NCI-H226 lung, 39.7% (inactive); with NCI-H322M lung it was 36.1% (inactive); with HOP-62 NSCLC it was 14.3% (inactive); with NCI-H460 lung, 8.2% (active); in the assay on HOP-92 NSCLC, 35.6% (inactive). The growth in the assay on NCI-H522 lung is -26.8% (active); with A549/ATCC NSCLC, 1.31% (active); in the assay with 786-0 renal it was 5.59% (active); in the assay with COLO 205 colon, -42.2% (active).
Regarding `O=CN1N=C(c2cccc(Nc3ccnc4cc(Cl)ccc34)c2)CC1c1ccccc1` (stereo not given), the growth in the assay on NCI-H23 lung was 4.34% (active); in the assay on NCI-H226 lung, 38.3% (inactive); in the assay on NCI-H322M lung, 71.8% (inactive); in the assay with HOP-62 NSCLC it was 37.2% (inactive); in the assay on NCI-H460 lung, 7.29% (active); with HOP-92 NSCLC, 18.9% (inactive). Moreover, the growth was -25.8% (active) in the assay with NCI-H522 lung, 21.3% (inactive) in the assay on A549/ATCC NSCLC, 18.9% (inactive) in the assay on 786-0 renal and -40.9% (active) with COLO 205 colon.
On to `COc1ccc2[nH]c(C(=O)N3CCN(C(=O)OCc4ccc5c(Cl)cc(Cl)c(O)c5n4)CC3)cc2c1`, for which the growth in the assay with NCI-H23 lung was -85.8% (active); with NCI-H226 lung, -4.54% (active); in the assay on NCI-H322M lung it was 29.1% (inactive); with HOP-62 NSCLC, -61.5% (active); with NCI-H460 lung, -58.9% (active); in the assay on HOP-92 NSCLC, -65.4% (active). Also, the growth is -70.8% (active) in the assay on NCI-H522 lung, -68% (active) in the assay with A549/ATCC NSCLC, -91.7% (active) in the assay with 786-0 renal and -81.6% (active) with COLO 205 colon.
Take `COc1cc2c(c(OC)c1OC)CCC(c1cccc(NC(=O)c3ccc(Br)cc3)c1)O2` (stereo not given): the growth in the assay on NCI-H23 lung is 80.1% (inactive); in the assay on NCI-H226 lung it was 72.4% (inactive); with NCI-H322M lung, 75.1% (inactive); in the assay with HOP-62 NSCLC, 87.2% (inactive); in the assay with NCI-H460 lung, 93.5% (inactive); with HOP-92 NSCLC, 58.5% (inactive). In addition, the growth was 74.6% (inactive) in the assay with NCI-H522 lung, 67.4% (inactive) in the assay on A549/ATCC NSCLC, 97.1% (inactive) in the assay on 786-0 renal and 85.8% (inactive) in the assay with COLO 205 colon.
As to `CCOC(=O)[C@@H]1CSC(CC)=C(C(=O)O)N1`, the growth in the assay with NCI-H23 lung was 103% (inactive); in the assay on NCI-H226 lung, 98.2% (inactive); in the assay with NCI-H322M lung it was 92.7% (inactive); in the assay with HOP-62 NSCLC it was 89.2% (inactive); with NCI-H460 lung, 110% (inactive); in the assay on HOP-92 NSCLC, -35.1% (active). In addition, the growth with NCI-H522 lung was 93.6% (inactive); in the assay on A549/ATCC NSCLC it was 90.7% (inactive); in the assay on 786-0 renal, 92.2% (inactive); in the assay with COLO 205 colon it was 100% (inactive).
For `COc1cc2oc(-c3cccc(NC(=O)c4ccccc4)c3)cc(=O)c2c(OC)c1OC`, the growth with NCI-H23 lung was 72.9% (inactive); with NCI-H226 lung it was 81.4% (inactive); in the assay on NCI-H322M lung, 83.8% (inactive); in the assay with HOP-62 NSCLC, 78.4% (inactive); with NCI-H460 lung, 78.7% (inactive); in the assay on HOP-92 NSCLC, 47.6% (inactive). Besides, the growth was 49.3% (inactive) with NCI-H522 lung, 68.9% (inactive) in the assay with A549/ATCC NSCLC, 78.1% (inactive) with 786-0 renal and 84.4% (inactive) in the assay with COLO 205 colon.
As to `CCO/C=N/C1=C(C#N)C(c2ccc(Cl)cc2)c2sc3c(F)cccc3c2O1` (stereo not given), the growth with NCI-H23 lung is 76.2% (inactive); in the assay on NCI-H226 lung, 88.6% (inactive); in the assay with NCI-H322M lung, 92.3% (inactive); with HOP-62 NSCLC, 58.4% (inactive); in the assay on NCI-H460 lung, 25.6% (inactive); with HOP-92 NSCLC it was 77.1% (inactive). The growth with NCI-H522 lung is -6.96% (active); in the assay with A549/ATCC NSCLC it was 53.4% (inactive); with 786-0 renal it was 71.5% (inactive); in the assay with COLO 205 colon, 95.7% (inactive).
`O=C1C(Cl)=C(NCCCCCCNC2=C(Cl)C(=O)c3ccccc3C2=O)C(=O)c2ccccc21`: the growth in the assay with NCI-H23 lung was 61.8% (inactive); in the assay with NCI-H226 lung, 102% (inactive); with NCI-H322M lung, 92.2% (inactive); with HOP-62 NSCLC, 112% (inactive); in the assay with NCI-H460 lung, 94.8% (inactive); with HOP-92 NSCLC, 86.2% (inactive). Besides, the growth is 90.7% (inactive) in the assay with NCI-H522 lung, 102% (inactive) in the assay with A549/ATCC NSCLC, 114% (inactive) in the assay on 786-0 renal and 86.2% (inactive) with COLO 205 colon.
Turning to `COc1cc2c(cc1OC)C(C)N(S(N)(=O)=O)CC2` (stereo not given), the growth in the assay with NCI-H23 lung was 87.1% (inactive); in the assay with NCI-H226 lung, 78.8% (inactive); in the assay on NCI-H322M lung it was 105% (inactive); with HOP-62 NSCLC, 80.2% (inactive); in the assay with NCI-H460 lung, 111% (inactive); in the assay on HOP-92 NSCLC, 98.6% (inactive). Moreover, the growth with NCI-H522 lung was 98.4% (inactive); in the assay on A549/ATCC NSCLC it was 101% (inactive); in the assay with 786-0 renal, 89.3% (inactive); in the assay on COLO 205 colon, 111% (inactive).
For `c1ccc(-c2oc(-c3ccccc3)c(CN3CCCCC3)c2CN2CCCCC2)cc1`, the growth with NCI-H23 lung is 26% (inactive); in the assay with NCI-H226 lung, 47.5% (inactive); with NCI-H322M lung, 52.9% (inactive); in the assay with HOP-62 NSCLC, 54.2% (inactive); with NCI-H460 lung it was 24.8% (inactive); in the assay on HOP-92 NSCLC it was 4.02% (active). In addition, the growth in the assay on NCI-H522 lung is 2.64% (active); with A549/ATCC NSCLC it was 56.2% (inactive); in the assay with 786-0 renal, 38.7% (inactive); with COLO 205 colon, 6.83% (active).
Consider `OCCn1cc(-c2nc(-c3c[nH]c4ncccc34)cs2)c2cc(F)ccc21`, for which the growth with NCI-H23 lung is 76.2% (inactive); in the assay on NCI-H226 lung it was 48.4% (inactive); in the assay on NCI-H322M lung it was 66.3% (inactive); with HOP-62 NSCLC it was 71.9% (inactive); with NCI-H460 lung it was 65.7% (inactive); in the assay with HOP-92 NSCLC, 52.3% (inactive). Besides, the growth with NCI-H522 lung was 45.5% (inactive); in the assay with A549/ATCC NSCLC, 63% (inactive); with 786-0 renal, 81.9% (inactive); in the assay with COLO 205 colon it was 66.4% (inactive).
In the case of `O=S(=O)(NCCNc1nccc(-c2c(-c3ccc(F)c(O)c3)nc3sccn23)n1)c1ccc(O)cc1`, the growth in the assay with NCI-H23 lung was 54.6% (inactive); in the assay on NCI-H226 lung it was 37.4% (inactive); with NCI-H322M lung, 70.8% (inactive); in the assay on HOP-62 NSCLC, 78.7% (inactive); in the assay with NCI-H460 lung it was 40% (inactive); in the assay with HOP-92 NSCLC, 47.7% (inactive). The growth is 25.4% (inactive) with NCI-H522 lung, 35.3% (inactive) with A549/ATCC NSCLC, 49.6% (inactive) in the assay with 786-0 renal and 34.7% (inactive) with COLO 205 colon.
